Source: the supplement of paper PMC6555819

system: PPARg:RXRa (NR concentration 180 nM, RXRa partner concentration 90 nM); experiment: PBM binding z-score (relative to random genomic background probes); higher = stronger binding; sequences stand for … in GC…GCGATTGACAGCGTAGAATGAAGG
Summary of the method: (§1)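 Each nuclear receptor dimer, without ligand, was incubated for 1 h on custom Agilent 4×180K protein-binding microarrays. Binding was detected with antibodies against each partner (one per run), and scanned fluorescence was regression-normalized. The binding z-scores are referenced to random human genomic background probes.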

| Sequence | PBM binding z-score |
| --- | --- |
| TCATATAGGTAAATGCTTGGTGAAAGTCCGATCT | 0.522 |
| TTACCAAGGTGAAACGTCGTTGATGCACGCCTTG | 1.66 |
| CGTCCAAGGTCATAGGAGGGCAGTGAAGACAGAT | 5.29 |
| CCTAGCAGGCCAGGGTAACTCAAGCATTTCGCTT | -0.112 |
| CATGCAGGGTCAGCTAGGCCAGAGTAGGGACGGC | 2.66 |
| TCATATAGGTAGATGCTAGGTGAAAGTCCGATCT | 0.568 |
| GCTTGTTGATCAAGGTTAAGAAAGACTAAGCTAA | -0.203 |
| GCTAGCAGGCCATATGGGTCACTCAATGACGGGC | 1.57 |
| CGTCAAAGTTAAACTAAGGTAACGTAAAGCACGC | 0.628 |
| CCTGCTAGGTCATGGTCAACTAATCTACAGTATG | 2.81 |
| CAAACTAGGTCAAAGGTGAAAGTCGAGCCAACCA | 13.3 |
| ATCTCTAGGTAACCAAGTTCATTGAATGCCGAAC | 1.04 |
| TCTTGTTGGTCAAAGGTCACACACTCGAAATGCG | 10.7 |
| ATCTCTAGGTAATCAAGTTCAGTGAATGCCGAAC | 0.317 |
| TCGAGTAGGTTACCAATGGGGCATTGAGCTTTCT | 0.256 |
| CGAACTAGGTCAGAACAGGACAGTAAAGGATGAT | 5.37 |
| ATACCAAGGTGATCGTGAGCTCGTTGATACTAAC | 0.373 |
| GCTAGCAGGCCACTTGGGTCACTCAATGACGGGC | 0.483 |

system: PPARg:RXRa 270nM:90nM, anti-RXR (NR concentration 270 nM, RXRa partner concentration 90 nM); experiment: as above
Summary of the method: as §1

| Sequence | PBM binding z-score |
| --- | --- |
| CGAACTAGGTCAGAACAGGACAGTGAAGGATGAT | 4.45 |
| TCTTGTAGATCAAAGGTTATGAAAGCCGAAGCCT | 7.7 |
| CGTCCAAGGTCATAGGAGGTCCGTGAAGACAGAT | 5.1 |
| TCGCGTAGGTTAGTCGGGGCATTCAGCCAACATA | 0.614 |
| ATCTCTAAGTAAGACTCAGTTCAGTGAAGAACGC | 0.324 |
| CCTACGGGGCCATCAGGTCATTGATATCAACGTT | 1.88 |
| ACTAGCAGGCCCAGGGTCACTCAAGATTAGTCCG | 2.3 |
| AGTCAAAGTTCACTAGGTAACGTACGATTCAGCT | 6.6 |
| TATACAGGGTCAAAGGCCAGAGGACGAATGTCGA | 7.61 |
| CCTATTAGTTGACCATAAGGGCAACAGAAGCTCG | 0.432 |
| GTACCAAGGTGAATAGGTCTTTGATGAGTAGGCG | 1.11 |
| AGAATGAGGTTATACGTAGATAAGGGAAGAAAGT | 2.07 |
| CGTCCAAGGTCAAGGTTAGTGAAAGAGACTCGAA | 5.18 |
| CGTCCAATGTCAGAGAGGTCAGTGAATGCCGAGT | 1.62 |
| CCTAGCAGGCCAGGCTCACTCAAGCATTTCGCTT | -0.638 |
| CAAACTAGGTCACGAAAGGACAAAGTCGAATGAC | 7.34 |
| TCTTGTAGATCAAGAAGGTTAAGAAAGCCTGAGT | 1.65 |
| GGAACGAGGGCATTCGAGTTAATAGCATGGCGAT | 0.939 |
| CTACCAAGGTGAACAAGGCCGTTGATTACTATTC | 0.527 |
| TCTGCAAGGTCAGTTGGTCAGCTAACGAGCTGCC | 2.47 |

| Sequence | PBM binding z-score |
| --- | --- |
| GCTAGAAGGCCATTTGGGTCACTCAATGACGGGC | 0.44 |
| CGTCAAAGTGCAACTAAGGTAACGTAAAGCACGC | 0.685 |
| TCATATAGGTAAATGCTTGGTGAAAGTCCGATCT | 2.24 |
| TTACCAAGGTGAAACGTCGTTGATGCACGCCTTG | 2.76 |
| CGTCCAAGGTCATAGGAGGGCAGTGAAGACAGAT | 5.19 |
| CCTAGCAGGCCAGGGTAACTCAAGCATTTCGCTT | -0.182 |
| CATGCAGGGTCAGCTAGGCCAGAGTAGGGACGGC | 3.1 |
| TCATATAGGTAGATGCTAGGTGAAAGTCCGATCT | 1.87 |
| GCTTGTTGATCAAGGTTAAGAAAGACTAAGCTAA | 0.401 |
| GCTAGCAGGCCATATGGGTCACTCAATGACGGGC | 1.27 |
| CGTCAAAGTTAAACTAAGGTAACGTAAAGCACGC | 0.688 |
| CCTGCTAGGTCATGGTCAACTAATCTACAGTATG | 3.17 |
| CAAACTAGGTCAAAGGTGAAAGTCGAGCCAACCA | 10.7 |
| ATCTCTAGGTAACCAAGTTCATTGAATGCCGAAC | 1.24 |
| TCTTGTTGGTCAAAGGTCACACACTCGAAATGCG | 9.31 |
| ATCTCTAGGTAATCAAGTTCAGTGAATGCCGAAC | 1.19 |
| TCGAGTAGGTTACCAATGGGGCATTGAGCTTTCT | 1.26 |
| CGAACTAGGTCAGAACAGGACAGTAAAGGATGAT | 4.63 |
| ATACCAAGGTGATCGTGAGCTCGTTGATACTAAC | -0.151 |
| GCTAGCAGGCCACTTGGGTCACTCAATGACGGGC | 0.199 |

system: PPARg:RXRa 30nM:10nM, anti-RXR (NR concentration 30 nM, RXRa partner concentration 10 nM); experiment: as above
Summary of the method: as §1

| Sequence | PBM binding z-score |
| --- | --- |
| CGAACTAGGTCAGAACAGGACAGTGAAGGATGAT | 1.53 |
| TCTTGTAGATCAAAGGTTATGAAAGCCGAAGCCT | 7.23 |
| CGTCCAAGGTCATAGGAGGTCCGTGAAGACAGAT | 1.5 |
| TCGCGTAGGTTAGTCGGGGCATTCAGCCAACATA | 0.929 |
| ATCTCTAAGTAAGACTCAGTTCAGTGAAGAACGC | 0.0174 |
| CCTACGGGGCCATCAGGTCATTGATATCAACGTT | 0.224 |
| ACTAGCAGGCCCAGGGTCACTCAAGATTAGTCCG | 0.49 |
| AGTCAAAGTTCACTAGGTAACGTACGATTCAGCT | 3.88 |
| TATACAGGGTCAAAGGCCAGAGGACGAATGTCGA | 5.3 |
| CCTATTAGTTGACCATAAGGGCAACAGAAGCTCG | 0.111 |
| GTACCAAGGTGAATAGGTCTTTGATGAGTAGGCG | 0.335 |
| AGAATGAGGTTATACGTAGATAAGGGAAGAAAGT | 1.02 |
| CGTCCAAGGTCAAGGTTAGTGAAAGAGACTCGAA | 2.08 |
| CGTCCAATGTCAGAGAGGTCAGTGAATGCCGAGT | 0.224 |
| CCTAGCAGGCCAGGCTCACTCAAGCATTTCGCTT | -1.13 |
| CAAACTAGGTCACGAAAGGACAAAGTCGAATGAC | 5.83 |
| TCTTGTAGATCAAGAAGGTTAAGAAAGCCTGAGT | 2.96 |
| GGAACGAGGGCATTCGAGTTAATAGCATGGCGAT | 0.26 |
| CTACCAAGGTGAACAAGGCCGTTGATTACTATTC | -0.248 |
| TCTGCAAGGTCAGTTGGTCAGCTAACGAGCTGCC | 1.5 |

| Sequence | PBM binding z-score |
| --- | --- |
| GCTAGAAGGCCATTTGGGTCACTCAATGACGGGC | -0.268 |
| CGTCAAAGTGCAACTAAGGTAACGTAAAGCACGC | 0.0299 |
| TCATATAGGTAAATGCTTGGTGAAAGTCCGATCT | 3.68 |
| TTACCAAGGTGAAACGTCGTTGATGCACGCCTTG | 1.24 |
| CGTCCAAGGTCATAGGAGGGCAGTGAAGACAGAT | 1.85 |
| CCTAGCAGGCCAGGGTAACTCAAGCATTTCGCTT | -1.01 |
| CATGCAGGGTCAGCTAGGCCAGAGTAGGGACGGC | 0.694 |
| TCATATAGGTAGATGCTAGGTGAAAGTCCGATCT | 3.53 |
| GCTTGTTGATCAAGGTTAAGAAAGACTAAGCTAA | -0.0921 |
| GCTAGCAGGCCATATGGGTCACTCAATGACGGGC | -0.31 |
| CGTCAAAGTTAAACTAAGGTAACGTAAAGCACGC | 0.0889 |
| CCTGCTAGGTCATGGTCAACTAATCTACAGTATG | 0.82 |
| CAAACTAGGTCAAAGGTGAAAGTCGAGCCAACCA | 12.4 |
| ATCTCTAGGTAACCAAGTTCATTGAATGCCGAAC | 0.578 |
| TCTTGTTGGTCAAAGGTCACACACTCGAAATGCG | 9.15 |
| ATCTCTAGGTAATCAAGTTCAGTGAATGCCGAAC | 0.611 |
| TCGAGTAGGTTACCAATGGGGCATTGAGCTTTCT | 1.03 |
| CGAACTAGGTCAGAACAGGACAGTAAAGGATGAT | 1.83 |
| ATACCAAGGTGATCGTGAGCTCGTTGATACTAAC | -0.316 |
| GCTAGCAGGCCACTTGGGTCACTCAATGACGGGC | -0.326 |
